Assay outcomes deposited in PubChem by Center for Chemical Genomics, University of Michigan.
Dicer processing: human Dicer pre-microRNA cleavage inhibition; Q9UPY3; cat-ELCCA pre-miR-21 Dicer processing, chemiluminescence; stronger effect = higher value; z-score at 25 µM; 6% of 47,000 active; AID 1347074; in the data active = z-score above about 3, passing the limit was not always enough;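 note: plate controls were vehicle for no effect and no enzyme for full effect; higher signal means more uncleaved substrate so more Dicer inhibition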
Target sequence (Q9UPY3 whole entry, looked up): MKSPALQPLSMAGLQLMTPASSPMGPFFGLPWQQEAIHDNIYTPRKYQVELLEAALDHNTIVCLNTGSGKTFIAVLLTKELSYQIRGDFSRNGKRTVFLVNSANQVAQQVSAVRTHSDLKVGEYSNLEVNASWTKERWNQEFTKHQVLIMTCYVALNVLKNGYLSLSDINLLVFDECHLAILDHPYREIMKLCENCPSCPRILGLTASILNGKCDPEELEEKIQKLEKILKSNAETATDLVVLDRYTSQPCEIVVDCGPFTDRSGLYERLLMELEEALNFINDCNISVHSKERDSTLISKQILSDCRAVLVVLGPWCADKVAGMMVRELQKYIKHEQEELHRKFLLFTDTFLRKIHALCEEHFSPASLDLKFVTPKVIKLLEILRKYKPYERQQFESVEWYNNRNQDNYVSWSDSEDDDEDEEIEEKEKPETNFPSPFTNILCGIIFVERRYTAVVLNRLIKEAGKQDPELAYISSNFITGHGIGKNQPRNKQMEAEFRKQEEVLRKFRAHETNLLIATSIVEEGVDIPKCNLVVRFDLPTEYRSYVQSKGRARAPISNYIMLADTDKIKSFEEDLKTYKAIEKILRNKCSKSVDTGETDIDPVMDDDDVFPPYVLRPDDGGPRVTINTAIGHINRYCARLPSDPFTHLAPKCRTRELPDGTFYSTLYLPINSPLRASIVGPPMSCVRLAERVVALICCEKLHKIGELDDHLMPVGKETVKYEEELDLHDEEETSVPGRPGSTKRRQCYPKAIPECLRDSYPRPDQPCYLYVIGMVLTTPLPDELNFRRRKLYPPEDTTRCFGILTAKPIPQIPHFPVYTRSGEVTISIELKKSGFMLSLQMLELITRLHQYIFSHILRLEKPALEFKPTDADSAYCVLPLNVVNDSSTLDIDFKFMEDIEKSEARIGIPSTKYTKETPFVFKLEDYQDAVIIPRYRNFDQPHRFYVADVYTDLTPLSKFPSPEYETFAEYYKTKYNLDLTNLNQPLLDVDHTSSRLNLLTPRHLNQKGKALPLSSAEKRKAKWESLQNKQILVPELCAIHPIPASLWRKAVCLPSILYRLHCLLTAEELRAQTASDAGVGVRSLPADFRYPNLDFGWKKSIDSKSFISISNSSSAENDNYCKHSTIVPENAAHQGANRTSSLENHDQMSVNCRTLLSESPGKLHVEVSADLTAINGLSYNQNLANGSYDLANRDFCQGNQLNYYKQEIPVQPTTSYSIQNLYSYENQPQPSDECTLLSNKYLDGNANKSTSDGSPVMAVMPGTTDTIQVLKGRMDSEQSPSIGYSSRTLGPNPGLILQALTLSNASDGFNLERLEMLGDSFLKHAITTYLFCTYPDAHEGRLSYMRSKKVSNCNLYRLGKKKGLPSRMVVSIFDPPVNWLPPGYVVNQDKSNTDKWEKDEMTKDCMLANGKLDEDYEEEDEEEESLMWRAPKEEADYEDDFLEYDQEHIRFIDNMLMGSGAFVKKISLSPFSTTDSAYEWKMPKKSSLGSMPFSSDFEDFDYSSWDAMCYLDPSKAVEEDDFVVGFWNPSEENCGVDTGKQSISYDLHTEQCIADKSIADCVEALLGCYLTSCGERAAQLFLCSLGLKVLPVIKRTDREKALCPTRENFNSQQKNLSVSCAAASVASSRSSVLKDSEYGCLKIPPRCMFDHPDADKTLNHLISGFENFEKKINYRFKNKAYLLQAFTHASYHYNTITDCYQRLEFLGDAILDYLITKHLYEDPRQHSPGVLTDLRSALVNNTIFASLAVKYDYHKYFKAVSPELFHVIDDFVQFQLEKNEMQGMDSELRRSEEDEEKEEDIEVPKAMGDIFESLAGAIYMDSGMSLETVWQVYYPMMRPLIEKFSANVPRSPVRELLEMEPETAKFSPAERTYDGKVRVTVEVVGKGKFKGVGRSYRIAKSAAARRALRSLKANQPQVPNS
Active calls of the source: *. The full list was thinned out, with hits kept by preference.

SMILES	Dicer processing
C=CCN1C(=O)C2(/C(=C(/O)c3ccc(C)cc3)C(=O)C(=O)N2CC2CCCO2)c2ccccc21 (stereo not given)	0.43
CC1(C)CC(=O)C2=C(C1)N1C(=C(C#N)C2c2ccccc2F)N=C(N)c2ccccc21 (stereo not given)	3.2*
CCn1c2c(c3cc(OCc4ccccc4)ccc31)CCCC2=O	-0.44
COc1cc(C2C(C(=O)OC3CCCCC3)=C(C)NC3=C2C(=O)CCC3)cc(Br)c1O (stereo not given)	-0.33
N#CCC(=O)N/N=C/c1ccc(Cl)cc1Cl	-0.11
Cc1c(C)c(C)c(CSC(=N)c2ccc[nH]2)c(C)c1C	-0.56
CNS(=O)(=O)c1ccc2c(c1)Cc1cc(S(=O)(=O)NC)ccc1-2	0.52
CCOC(=O)c1cc(-c2csc(N/N=C/c3c(Cl)cccc3Cl)n2)on1	4.4
COc1ccc(S(=O)(=O)N2c3ccc(C)cc3C(C)=CC2(C)C)cc1	-1
CC1=C(C(=O)Nc2cccc(F)c2)C(c2ccccn2)C2=C(CC(C)(C)CC2=O)N1 (stereo not given)	2.2
COc1ccc(C2CC(=O)C3=C(C2)NC(C)=C(C(=O)OC(C)C)C3c2ccc(F)cc2)cc1 (stereo not given)	-0.25
Cc1c2c(n3c(nc4ccccc43)c1C#N)N(Cc1cccnc1)CC2	-1.2
O=C(c1nn2c(c1Cl)NC(c1ccc(Cl)cc1)CC2C(F)(F)F)N1CCSCC1 (stereo not given)	0.58
Cc1cc(Cc2ccc(C(F)(F)F)cc2)c(=O)[nH]n1	3.1*
CC(C)(C)n1nc(C2CC2)cc1NC(=O)c1ccccc1	-0.49
N#Cc1ccc(Oc2ncc(C(F)(F)F)cc2Cl)cc1	-1.5
CN(C)/N=C(/Sc1ccc(Br)cc1)c1cc(C(F)(F)F)cc(C(F)(F)F)c1	0.24
COc1ccc(C(C#N)=C(SC)SC)cc1	-0.8
CCOC(=O)c1ccc(Oc2nc(N(C)C)nc(N(C)C)n2)cc1	1.7
Cc1cc2n(n1)C(c1ccccc1O)Nc1c(C)cccc1-2 (stereo not given)	5.2*
CCOC(=O)c1sc(SC)c(S(=O)(=O)C(C)C)c1N	-1.2
COC(=O)c1ccc(C#CC(C)(C)O)cc1	0.97
COc1ccc(-c2nnc(SCCC(=O)O)o2)cc1	-0.26
O=C1C2ON(c3ccccc3)C(c3ccco3)C2C(=O)N1Cc1ccccc1 (stereo not given)	4.1*
NC(=O)C1CCN(C(=S)NC2CC3C=CC2C3)CC1 (stereo not given)	-0.16
SMILES	Dicer processing
Nc1ccccc1NC(=S)Nc1c(Cl)cccc1Cl	-0.77
NC1=NC(c2ccc(Cl)cc2)n2c(nc(=O)c3ccccc32)N1 (stereo not given)	0.35
CCOc1ccc(S(=O)(=O)N2c3ccc(C)cc3C(C)=CC2(C)C)cc1	3.5*
CC(=O)c1c(O)ccc2c(C)cc(=O)oc12	-0.17
S=C1NC2=C(CCc3ccccc32)C(c2ccccc2Cl)N1 (stereo not given)	1.1
COc1cc(C2c3c(oc4ccccc4c3=O)C(=O)N2c2nncs2)ccc1O (stereo not given)	-0.34
CC(C)c1ccc(Nc2nnns2)cc1	6.8*
CCCCCCSc1nc(O)cc(=O)[nH]1	-3.3
Cc1cc(=O)oc(C)c1C(=O)OCC(=O)c1ccc(Br)cc1	5*
CCOc1ccc(C2c3c(oc4ccc(C)cc4c3=O)C(=O)N2c2nc(C)c(C(=O)OC)s2)cc1 (stereo not given)	0.53
O=C(NC(=S)NCCc1ccccn1)c1ccccc1	3.1*
COc1ccc2ncc(-c3ccc(Cl)c(C)c3)nc2c1	-0.59
CC(C(=O)c1ccc(-c2ccccc2F)cc1)N1CCN(c2ccc(C#N)cc2)CC1 (stereo not given)	0.28
COc1ccc(C2Oc3c(OC)cccc3C3CC(c4ccccc4O)=NN32)cc1OC (stereo not given)	-0.41
O=c1c2c(-c3ccccc3)csc2ncn1Cc1c(F)cccc1Cl	4
CC(C)(CC(=O)O)CC(=O)N1CCCc2ccccc21	-0.68
O=C1C2ON(c3ccccc3)C(c3ccccc3O)C2C(=O)N1c1ccc(F)cc1 (stereo not given)	-0.01
COc1cc(/C=N/Nc2nc3c(c(=O)n(Cc4ccccc4)c(=O)n3C)n2C)ccc1O	-0.04
O=C1CCCC2=C1C(c1cccc(O)c1)n1ncnc1N2 (stereo not given)	0.53
COc1ccccc1C1C(C(=O)OCC2CCCO2)=C(C)NC2=C1C(=O)CC(C)(C)C2 (stereo not given)	0.12
COC1=C(OC)C2(C=CC1=O)CC(C)(C)N=C2SC (stereo not given)	1.1
Cn1cnnc1SCc1cccc2ccccc12	2.3
COc1ccc(C2Nc3cc(C)c(C)cc3NC3=C2C(=O)CC(C)(C)C3)cc1 (stereo not given)	-1.7
Cc1nnc(SCC#CCO)s1	12
CCOC(=O)n1c(=O)oc2ccc(S(=O)(=O)N3CCCCC3)cc21	-0.71
SMILES	Dicer processing
O=c1oc2c(-c3ccccc3Cl)cc(O)cc2s1	3.6*
CCCCCCCCc1ccc(C(=O)CCC(=O)O)cc1	-0.77
COc1cccc(C2Sc3ccccc3NC3=C2C(=O)c2ccccc23)c1 (stereo not given)	-0.15
CCOc1nc(-c2ccc(C)cc2)ccc1-c1noc(-c2ccncc2)n1	0.16
COc1c(Br)csc1C(=O)Nc1cccc(C(F)(F)F)c1	0.56
CCN(CC)c1ccc(/C=C2\N=C(SC)SC2=O)cc1	0.8
CCCCCCNc1nc2c(c(=O)[nH]c(=O)n2C)n1C(C)C	0.69
CCOC(=O)c1cn(-c2ccc(Cl)cc2)nn1	-0.67
COc1cc(/C=N/N=C/c2ccccc2O)cc(OC)c1OC	7.4*
CC(C)(C)C(=O)/C(C#N)=C/c1ccc(C(F)(F)F)cc1	3.2*
CCOc1ccc(C2Nn3c(C)nnc3SC2C(=O)NCC2CCCO2)cc1 (stereo not given)	3.4*
O=C(c1cccs1)N1CCc2ccccc2C1	3.7*
Cc1cc(S(N)(=O)=O)c(C)cc1Cl	-1.1
COc1ccccc1C1Nc2ccc3ncccc3c2C2=C1C(=O)CC(C)(C)C2 (stereo not given)	1.2
O=c1sc2ccccc2c(NCc2ccccc2)c1[N+](=O)[O-]	4.4*
O=C(CSc1nc2ccccc2[nH]1)N1CCc2ccccc21	3.1*
O=C(c1cc2n(n1)C(C(F)(F)F)CC(c1ccc(Cl)cc1)N2)N1CCOCC1 (stereo not given)	0.29
CCOC(=O)C1=NN(c2ccc(C)cc2)C2C(=O)N(c3ccc(Br)cc3)C(=O)C12 (stereo not given)	1.2
Cc1c(S(=O)(=O)Nc2ccc3c(c2)OCCO3)sc2ccc(Cl)cc12	0.83
O=S1(=O)CC(O)C(S(=O)(=O)Cc2ccc(Cl)cc2)C1 (stereo not given)	0.55
COC(=O)C1=C(C)NC2=C(C(=O)CC(C)(C)C2)C1c1ccc(SC)cc1 (stereo not given)	1.7
COc1ccc(C2C(C(=O)c3cc4ccccc4o3)=C(O)C(=O)N2CCN2CCOCC2)cc1OC (stereo not given)	1.6
CN(C)C(=S)Cc1ccc(Cl)cc1	0.76
CCOc1ccc(/C=C/c2nc(-c3ccc(OC)c(OC)c3)no2)cc1OCC	5.2*
CN(C)CCN1C(=O)C(O)=C(C(=O)c2cc3ccccc3o2)C1c1cccc(Oc2ccccc2)c1 (stereo not given)	0.92
SMILES	Dicer processing
COC(=O)C1=C(C)NC2=C(C(=O)CC(c3ccccc3)C2)C1c1ccccc1OC(C)C (stereo not given)	0.57
Nc1c(C(=O)N/N=C/c2ccc(Cl)cc2)sc2nnc(-c3ccccc3)c(-c3ccccc3)c12	1
Cc1ccc2c(c1)sc1ncc(NC(=O)c3ccc(Cl)cc3)c(=O)n12	-1
Cn1nc(-c2ccccc2)cc1NC(=O)Nc1cccs1	-0.68
COC(=O)c1ccc(Br)cc1	0.38
CC1(C)C=Cc2cc(/C(N)=N/OC(=O)Nc3ccc(Cl)cc3Cl)ccc2O1	-0.61
COc1ccc(NC(C)=O)c(N=Cc2cc(OC)c(OC)c(OC)c2)c1	-1.7
CC(C)C(NC(=O)OCc1ccccc1)C(=O)NCC(=O)O (stereo not given)	0.24
Cn1c(=O)c(/C=C/c2ccccc2)nc2ccccc21	-0.3
CC1=C(C(=O)OC(C)C)C(c2coc3ccc(C)cc3c2=O)C2=C(CC(C)(C)CC2=O)N1 (stereo not given)	-1.2
Cc1ccc(Nc2nc(-c3ccccc3)cs2)nc1	2.1
O=C(c1ccncc1)N1CCN(C(=O)c2cccs2)CC1	-1.4
COc1cc2c(cc1OC)C(c1ccccc1Cl)NC(=O)C2 (stereo not given)	2.6
COc1ccc(C#N)cc1Br	-0.35
Nc1ccccc1SC1CC(=O)N(c2ccc(Oc3ccccc3)cc2)C1=O (stereo not given)	2.7
CCCCCCCNC1CC(=O)N(c2ccc(Br)cc2)C1=O (stereo not given)	0.02
